Values joined by “and” are separate entries in the source; they are usually repeats but may differ in a detail not shown here. Equal entries are not always repeated. In all, about 5,500 compounds went through this assay and about 2,000 (36%) were called active. Not shown: some 18% with an inconclusive outcome. Cut-off read from the data, not from the text of the source: active = normalized growth mostly below about 0.91 (no sharp cut-off); inconclusive = no clear call, values can overlap the other calls; inactive = mostly above about 0.92. Some of the results follow. *1 amine or outer side, *2 acyl side, *3 side chain or, on linkers, in order; H or OH if unused. Where a SMILES comes first, the peptide text is derived from it. Bridges are numbered along the chain shown (N, C = ends). [ ]: non-standard residue; d: D form. The star is where a group is joined. ξ: configuration not given here. ΔAla(E,3-NHCONH2) = NC(=O)N/C=C(/N)C(=O)O; X2 = NC1=NCCC(C(N[*:1])C(=O)[*:2])N1; ξβ3hOrn = NCCCC(N)CC(=O)*; Dap = NC[CH](N)C(=O)O
Test: chemical genetic growth profiling, strain panel (AID 1159580);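 note: tested at 20 µM; growth read once vehicle control cultures reached saturation at 30 °C; 1 = growth at the plate median or of vehicle wells; lower values mean less growth of the strain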
Conditions: S. cerevisiae deletion strains, growth OD

Measured: normalized growth

NCCCC(N)CC(=O)NCC1NC(=O)C(CO)NC(=O)C(N)CNC(=O)C(C2CCN=C(N)N2)NC(=O)/C(=C\NC(N)=O)NC1=O (stereo not drawn) (H-[Dap]S[Dap](ξβ3hOrn)[ΔAla(E,3-NHCONH2)][X2]; lactam 1-C; configuration not given here)
inactive: locus YAL013W, strain DEP1, active compounds read low 0.999 | locus YAL021C, strain ccr4, active compounds read low 1.01 | locus YAL026C, strain drs2, active compounds read low 0.994 | locus YAL030W, strain snc1, active compounds read low 1.03 | locus YBL061C, strain skt5, active compounds read low 1.02 | locus YBR009C, strain hhf1, active compounds read low 0.975 | locus YBR021W, strain FUR4, active compounds read low 0.997 | locus YBR023C, strain chs3, active compounds read low 1.01 | locus YBR171W, strain sec66, active compounds read low 1.02 | locus YBR229C, strain ROT2, active compounds read low 1.01 | locus YBR231C, strain swc5, active compounds read low 1.05 | locus YBR279W, strain paf1, active compounds read low 1.01 | locus YCL011C, strain gbp2, active compounds read low 0.984 | locus YCL016C, strain dcc1, active compounds read low 0.989 | locus YCL029C, strain bik1, active compounds read low 1.03 | locus YCL069W, strain vba3, active compounds read low 1.01 | locus YCR088W, strain abp1, active compounds read low 1.02 | locus YDL005C, strain med2, active compounds read low 0.994 | locus YDL035C, strain GPR1, active compounds read low 1.01 | locus YDL040C, strain nat1, active compounds read low 1.01 | locus YDL074C, strain BRE1, active compounds read low 1.02 | locus YDL101C, strain DUN1, active compounds read low 1 | locus YDL185W, strain tfp1, active compounds read low 1.03 | locus YDL192W, strain arf1, active compounds read low 0.998 | locus YDR001C, strain nth1, active compounds read low 0.999 | locus YDR069C, strain doa4, active compounds read low 1.03 | locus YDR101C, strain arx1, active compounds read low 1.02 | locus YDR137W, strain rgp1, active compounds read low 0.991 | locus YDR159W, strain sac3, active compounds read low 0.975 | locus YDR162C, strain NBP2, active compounds read low 1.01 | locus YDR195W, strain ref2 1.05 | locus YDR297W, strain sur2, active compounds read low 1.03 | locus YDR318W, strain mcm21, active compounds read low 1.02 | locus YDR334W, strain swr1, active compounds read low 1 | locus YDR335W, strain msn5, active compounds read low 1.02 | locus YDR388W, active compounds read low 1.01 | locus YDR392W, strain spt3, active compounds read low 0.928 | locus YDR502C, strain sam2, active compounds read low 1.01 | locus YEL003W, strain gim4, active compounds read low 1.04 | locus YEL037C, strain rad23, active compounds read low 1.02 | locus YEL061C, strain CIN8 (second series), active compounds read low 1.02 | locus YEL061C, strain CIN8, active compounds read low 0.997 | locus YER015W, strain faa2, active compounds read low 1.01 | locus YER016W, strain bim1, active compounds read low 0.993 | locus YER110C, active compounds read low 1.02 | locus YER111C, strain swi4, active compounds read low 0.999 | locus YER155C, strain BEM2 (second series), active compounds read low 1 | locus YER155C, strain BEM2, active compounds read low 1 | locus YER167W, strain BCK2, active compounds read low 0.996 | locus YFR010W, strain ubp6, active compounds read low 1.05 | locus YGL078C, strain dbp3, active compounds read low 1.02 | locus YGL086W, strain mad1, active compounds read low 0.997 | locus YGL167C, strain pmr1, active compounds read low 1.02 | locus YGL173C, strain kem1, active compounds read low 1.04 | locus YGL227W, strain vid30, active compounds read low 1.01 | locus YGL240W, strain doc1, active compounds read low 1.06 | locus YGL248W, strain PDE1, active compounds read low 1.01 | locus YGL253W, strain hxk2, active compounds read low 0.984 | locus YGR078C, strain PAC10, active compounds read low 1.01 | locus YGR135W, strain pre9, active compounds read low 1.04 | locus YGR229C, strain SMI1, active compounds read low 1.02 | locus YGR252W, strain gcn5, active compounds read low 0.993 | locus YHR013C, strain ard1, active compounds read low 1.03 | locus YHR027C, strain rpn1, active compounds read low 1.01 | locus YHR030C, strain SLT2, active compounds read low 1 and 1.03 | locus YHR079C, strain IRE1 (second series), active compounds read low 1.02 | locus YHR079C, strain IRE1, active compounds read low 1.03 | locus YHR094C, strain hxt1, active compounds read low 1.01 | locus YHR129C, strain ARP1, active compounds read low 0.999 | locus YHR142W, strain chs7, active compounds read low 1.01 | locus YHR200W, strain rpn10, active compounds read low 1.02 | locus YIL066C, strain RNR3, active compounds read low 1.01 | locus YIL073C, strain SPO22, active compounds read low 1.08 | locus YIL125W, strain kgd1, active compounds read low 1.01 | locus YIR030C, strain dcg1, active compounds read low 1.01 | locus YJL092W, strain hpr5, active compounds read low 1.03 | locus YJL095W, strain BCK1 (second series), active compounds read low 1.03 | locus YJL095W, strain BCK1, active compounds read low 1.01 and 1.04 | locus YJL115W, strain asf1, active compounds read low 1.02 | locus YJL129C, strain trk1, active compounds read low 1.01 | locus YJL134W, strain LCB3, active compounds read low 1.01 | locus YJL154C, strain vps35, active compounds read low 1.01 | locus YJL164C, strain tpk1, active compounds read low 1 | locus YJL166W, strain qcr8, active compounds read low 1.04 | locus YJL168C, strain set2, active compounds read low 1.01 | locus YJL187C, strain SWE1 (second series), active compounds read low 1.01 | locus YJR043C, strain POL32, active compounds read low 1.01

Source: PubChem BioAssay AID1159580 (chemical genetic matrix, 2015)
